The values that follow come from PubChem BioAssay (NCI).

Each structure is given as a SMILES string. Compounds without any hit were thinned out: in the full panel of roughly 79,000, 15% have a hit. Calls of active or inactive are those of the source. Cut-off read from the data, not from the text of the source: active = growth inhibition above about 70%; inactive = the rest.

The assay in a line: NCI Yeast Anticancer Drug Screen. Data for the cln2 rad14 strain (AID 165).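 Note: 0% = growth equal to vehicle treated cultures.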 The note with it: S. cerevisiae cln2 rad14 strain, at 50.0 µM, hits give high values. The method in brief:
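Test compounds were added to cln2 rad14 yeast cultures; inhibition of growth was then determined by comparison with vehicle treatment.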
With `O=C(O)C(C1=CCCCC1)C1(O)CCCCC1` (configuration not stated), the growth inhibition was -5.85% (inactive).

On to `CCc1c(C)[nH]c(C2=NCCC2)c1C`, for which the growth inhibition was -1.6% (inactive). On to `CC1C(O)C(c2ccccc2)(c2ccccc2)C(C)CN1C` (configuration not stated), for which the growth inhibition was 4.65% (inactive).

In the case of `CN(C)Cc1ccccc1COC(=O)c1ccccc1`, the growth inhibition is 11.4% (inactive). Turning to `CCC(=N)C(c1ccccc1)(c1ccccc1)C(C)CN(C)C` (configuration not stated), the growth inhibition is -4.75% (inactive).

On to `CC(=O)OC1/C=C(\C)C(OC(C)=O)C/C=C(/C)CCC2C(/C=C/C1=O)C2(C)C` (configuration not stated), for which the growth inhibition is 64.1% (inactive).

Take `COc1cc(COC(=O)Nc2ccccc2F)cc(OC)c1OC`: the growth inhibition is 5.85% (inactive). As for `Cc1ccc(S(=O)(=O)c2ccc(O)c(C)c2)c(O)c1` (tested in a mixture with another compound), the figure is 45.6% (inactive); as for `Nc1nc(N)c2ccccc2n1`, -0.5% (inactive); as for `COCCOC(=O)c1ccccc1Cl`, 8.8% (inactive). In the case of `COC(=O)/C=C/c1cc(OC)c2c(c1)C(C(=O)OC)C(c1ccc(O)c(OC)c1)O2` (configuration not stated) it was -17.6% (inactive); in that of `O=c1[nH]c2ccccc2nc1/C=C/n1c(=S)[nH]c2ccccc21`, -16.6% (inactive); in that of `COC1(OC)C=NNc2nccn21`, 19.6% (inactive). As for `CC(C)Nc1nc(N)nc2nc(-c3ccc(Cl)cc3)c(-c3ccc(Cl)cc3)nc12`, the figure is -17.4% (inactive); as for `CCOC(=O)/C(=C/c1ccc(C(=O)OC)cc1)N(CC)CC`, 12.2% (inactive); as for `C=C(CN(C)C)C1(c2ccccc2)CC2(CCCC2)C(=O)O1` (configuration not stated), -4.75% (inactive).

As to `CC(C)CCOC(=O)CC(CC(=O)OCCC(C)C)C(=O)OCCC(C)C`, the growth inhibition was 5.9% (inactive).
